# Rows were chosen to be rich in hits. Some 11% of all compounds tested hit in one or more screens of this group.
# HCV inhibitor: inhibitors of hepatitis C virus infection; Huh7.5.1 HCVcc-Cre infection, luciferase reporter, 44 h; Potency, µM (highest dose often 41.8 µM), without a hit: top-dose activity change, negative = inhibition, usual class: inhibitors; 340,000 tested, 3.4% active; AID 651820
#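 Infectious HCV cell culture screen: compound-treated cells (1,000/well, pre-plated 4 h) are infected with HCVcc-Cre at roughly 0.5 moi and grown 44 h. Infection is quantified by luciferase signal after 15 min substrate incubation at room temperature.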
# Pf growth 48h: inhibits P. falciparum growth in the first generation, 48 h | P. falciparum luciferase growth in erythrocytes, 48 h | 310,000 tested, 5.9% active | Potency, µM (series often up to 28.7 µM), without a hit: at the top dose activity change, negative = inhibition, hits mostly inhibitors
#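 Erythrocytes infected with P. falciparum carrying an integrated firefly luciferase reporter (2% hematocrit, 0.1% parasitemia final) were exposed to compounds in RPMI 1640 with 0.5% Albumax at 37 C, 5% CO2. Growth inhibition was scored as reduced luminescence.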
# Pf growth 96h: P. falciparum growth inhibition at 96 hour, primary screen for plastid delayed-death inhibitors | P. falciparum luciferase reporter growth, 96 h | Potency, µM (titrated, usually from 28.7 µM), for the others: at the highest dose activity change, negative = inhibition, usual class: inhibitors | 320,000 tested, 6.9% active
#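 96 h incubation, 37 C, 5% CO2, of luciferase-reporter P. falciparum-infected RBCs (2% hematocrit, 0.05% parasitemia final) with test compounds; endpoint luminescence.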
# AMA1-RON2 inh: AMA1-RON2 (P. falciparum) interaction inhibition; Potency, µM (doses to about 58.2 µM), without a hit: top-dose activity change, negative = inhibition, actives largely listed as inhibitors; 360,000 tested, 0.2% active; AID 720542; AlphaScreen AMA1-biotinylated RON2 peptide binding;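 note: 0% = vehicle wells and -100% = peptide control; nearly all actives have a fitted effect of over 45% in size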
#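 AMA1 (3D7) with his tag at 25 nM final met compounds first, then biotinylated RON2 peptide at 25 nM; detection used donor plus acceptor beads, 10 µg/mL apiece, read by AlphaScreen after 30 min at room temperature.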
# Numbers without * were called inactive; u = inconclusive; x = no result shown; [ ] = dose if it differs, or a comment. Calls come from the whole dose curve; as a rule, active = well fitted curve in the direction sought with a large enough effect; inconclusive = small, poorly fitted or top-dose-only effect, or another doubt; inactive = no such curve, though single readings can be large; an effect the other way counts as inactive or inconclusive. Unless noted, % is set by controls: 0 for no effect and ±100 for the full control effect; potency is the fitted concentration of half-maximal effect.
SMILES,HCV inhibitor,Pf growth 48h,Pf growth 96h,AMA1-RON2 inh
CC(CC(=O)N1CCc2ccccc21)S(=O)(=O)c1ccc2c(c1)NC(=O)CO2 (stereo not drawn),16%,-4%,10µM*,12%
O=C(N/N=C/c1sc(N2CCOCC2)nc1-c1ccccc1)c1ccccc1F,u,u,u,7%
COc1ccc(OC)c(NC2=C(Cl)C(=O)N(Cc3ccccc3)C2=O)c1,-2%,-25%,-13%,13µM*
O=C(CN(C1CCCCC1)C1CCCCC1)N1CCc2ccccc2C1,u,x,13µM*,-15%
Cc1cc(/C=C(\C#N)C(=O)NCc2cccs2)c(C)n1-c1ccc([N+](=O)[O-])cc1,u,2.3µM*,u,0%
Cc1cccc(C(=O)NC(C(=O)Nc2nc(-c3ccccn3)cs2)C(C)C)c1 (stereo not drawn),u,15µM*,u,82%
CCOc1ccccc1NC(=O)Nc1cccc(C(C)=O)c1,7.1µM*,x,-22%,-20%
COc1ccc(OCCSc2nc3ccccc3n2CCC(=O)O)cc1,9%,-7%,11%,-8%
COc1ccc2nc(N=Nc3ccc(N(C)C)cc3)sc2c1,4%,5%,336%,u
Nc1nonc1-n1nnc(C(=O)N/N=C/c2cccc(Cl)c2)c1-c1cccs1,-5%,4.7µM*,2.3µM*,-4%
CCOC(=O)c1c(-c2ccc(-c3ccccc3)cc2)csc1NC(=O)c1cccc(N2C(=O)CCC2=O)c1,0%,-2%,5.2µM*,-18%
CCc1ccc2[nH]c(=O)c(CN(Cc3nnnn3C3CCCC3)C3CCCCC3)cc2c1,-23%,8.3µM*,1%,-9%
C=CCN(CC=C)C(=O)c1cccc(S(=O)(=O)N2c3ccccc3CC2C)c1 (stereo not drawn),u,2.3µM*,u,4%
CCn1c(SCC(=O)N2CCOCC2)nnc1-c1cccs1,12%,-3%,12µM*,-5%
CC(C)(C)CC(C)(C)Nc1c(-c2ccc(O)cc2)nc2cnccn12,u,x,x,7%
O=C(c1ccco1)N1CCN(c2ncnc3scc(-c4ccccc4)c23)CC1,u,x,0%,11%
COc1ccc(CNC(=O)[C@H](CCSC)NC(=O)N2CCn3c2nc2ccccc23)cc1,-1%,u,2%,75%
Cc1ccc(SCCc2ccc(C)nc2)cc1,28%,42%,-22%,23%
COc1ccc(CCN2C(=O)CSC2=Nc2ccc(C(C)C)cc2)cc1OC,-77%,10µM*,u,u
CC(C)(C)c1ccc(S(=O)(=O)N2CCN(C(=O)C3CCC3)CC2)cc1,u,u,u,9%
Clc1cccc(Cl)c1C1=NOC(c2nnc(-c3ccccc3)o2)C1 (stereo not drawn),u,0%,-3%,-4%
CC(=O)c1cccc(NC(=O)CSc2ccc(-c3ccc4c(c3)OCO4)nn2)c1,11µM*,73%,20%,9%
O=c1[nH]c(/C=C\c2cccc(F)c2)nc(O)c1[N+](=O)[O-],0%,u,u,-10%
CN1CCN(c2cccc3c2S(=O)(=O)N[C@@H](Cc2ccccc2)CO3)CC1,x,x,x,4%
CC1Cc2cc(S(=O)(=O)N3CCC(C(=O)NCc4ccco4)CC3)ccc2N1C(=O)C1CCC1 (stereo not drawn),u,9.3µM*,u,-4%
SMILES,HCV inhibitor,Pf growth 48h,Pf growth 96h,AMA1-RON2 inh
O=C(N/N=C/c1ccc(Br)s1)c1cccc([N+](=O)[O-])c1,-6%,2.9µM*,4.1µM*,-1%
O=C(CN1CCN(C(=O)c2ccc(-c3nc4ccccc4s3)o2)CC1)Nc1ccccc1Cl,11µM*,u,u,-5%
CCCN(CCC)S(=O)(=O)c1ccc(C(=O)Nc2ccc(S(=O)(=O)Nc3nnc(CC)s3)cc2)cc1,10%,12µM*,u,0%
S=C(NCC1CCCO1)N1CCN(c2ccccc2)CC1 (stereo not drawn),5%,31%,4.7µM*,2%
COc1ccc2cc3cc(C(=O)NCc4cccs4)oc3nc2c1,-19%,5.9µM*,-6%,-7%
O=C(NNC(=O)c1sccc1-n1cccc1)Nc1ccc(F)cc1,5%,u,11%,41%
COc1ccc(C(=O)NCC(c2ccco2)N2CCCCC2)cc1S(=O)(=O)Nc1ccc(C)cc1 (stereo not drawn),u,x,x,-4%
COc1ccc(N(Cc2cc3cc(OC)ccc3[nH]c2=O)C(=O)C2CCCO2)cc1 (stereo not drawn),7%,u,42%,11%
COc1ccc(OC)c(S(=O)(=O)NCc2nc3nc(C)cc(C)n3n2)c1,11%,-7%,13µM*,-6%
Cc1cccc(NS(=O)(=O)c2ccc(C(=O)NCC(c3ccco3)N(C)C)cc2)c1C (stereo not drawn),-11%,0%,11%,-14%
COc1ccc(-c2cc(C(F)(F)F)nc(SCC(=O)NCc3ccco3)n2)cc1OC,u,u,u,2%
Cc1ccc(N2C(=O)CC3(CC4C=CC3C4)C2=O)cc1 (stereo not drawn),-8%,1%,x,2%
CC1Sc2ccc(S(=O)(=O)N3CCC(C(=O)NCCc4ccccc4)CC3)cc2NC1=O (stereo not drawn),u,12µM*,u,5%
O=C(Nc1ccccc1C(=O)Nc1nnc(C(F)(F)F)s1)c1ccccc1Cl,11µM*,u,4.7µM*,0%
Cc1ccc(CN(C)C(=O)c2cc(COc3ccc(F)cc3Cl)on2)o1,-8%,0.093µM*,25%,4%
CC1(C(=O)Nc2ccccc2F)CCN1C(=O)Cc1cc(F)ccc1F (stereo not drawn),x,x,x,13%
COc1cccc(C(=O)O[C@@H]2[C@H](Cc3ccccc3)NS(=O)(=O)[C@H]3C[C@@H]4C=C[C@]23O4)c1,0%,u,u,-6%
Cc1cc(C)cc(-n2cc[nH]c2=S)c1,2%,-5%,9%,-8%[2.32 µM]
Cc1nc2ccc(NS(=O)(=O)c3cccc([N+](=O)[O-])c3)cc2s1,11µM*,x,x,-6%
O=C(Nc1cccnc1)c1ccc(Cl)c(S(=O)(=O)N2CCc3ccccc32)c1,-29%,2.6µM*,3.7µM*,7%
CCC(=O)Nc1cccc(C2=NOC3(C2)C[C@@H](C(N)=O)N(C(=O)COc2ccc(Cl)cc2)C3)c1 (stereo partly drawn),u,u,24%,-5%
COc1ccccc1NC(=O)CN1C(=O)NC2(CCCc3ccccc32)C1=O (stereo not drawn),5%,5%,u,3%
c1ccc(Nc2nc(-c3ccccc3)nc3ccccc23)cc1,14µM*,9%,329%,15%
COc1ccccc1NC(=O)C1CCN(S(C)(=O)=O)CC1,15%,3%,3%,14%
O=C(CSc1nnc2c(n1)[nH]c1ccccc12)Nc1nncs1,-11%,20%,u,11%
CSc1ccccc1NC(=O)CN1CCN(S(=O)(=O)c2ccccc2[N+](=O)[O-])CC1,u,9.3µM*,9.3µM*,-5%[11.6 µM]

# Screens from PubChem BioAssay.
